In PubChem BioAssay AID2284099 (EPA ToxCast):
Active and inactive are the calls of the source. The calls were made as follows: active = hit-call score of the fitted dose curve at least 0.9, where 1 is the maximum; inactive = score below 0.9.

Each compound was assayed against human JAK2 Tyrosine Kinase, JAK2 (gene 3717) (UniProt O60674) (assay: ERF_FR_ENZ_hJAK2: Eurofins (ERF) Enzymatic Radiometric [Km ATP] KinaseProfiler LeadHunter Assay for human JAK2 Tyrosine Kinase).
Experimental: ERF_FR_ENZ_hJAK2 is a biochemical, single-readout assay that uses extracted gene-proteins in a cell-free assay. Measurements were taken 1 hour after chemical dosing in a 96-well plate. See JAK2 Human TK Kinase Enzymatic LANCE Assay [Km ATP], Cerep.ERF_FR_ENZ_hJAK2 is an assay component calculated from the ERF_FR_ENZ_hJAK2 assay. It is designed to measure enzyme activity using a type of enzyme reporter as detected by fluorescence intensity with LANCE technology.Data from the assay component ERF_FR_ENZ_hJAK2 was analyzed at the assay endpoint, ERF_FR_ENZ_hJAK2, in the positive analysis fitting direction relative to DMSO as the negative control and baseline of activity. Using a type of enzyme reporter, loss-of-signal activity can be used to understand changes in enzymatic activity as they relate to gene JAK2. To generalize the intended target to other relatable targets, this assay endpoint is annotated to the kinase intended target family, where the subfamily is non-receptor tyrosine kinase.
JAK2 (h) is incubated with 8 mM MOPS pH 7.0, 0.2 mM EDTA, 100 uM […], 10 mM MgAcetate and [gamma-33P]-ATP (specific activity and concentration as required). The reaction is initiated by the addition of the Mg/ATP mix. After incubation for 40 minutes at room temperature, the reaction is stopped by the addition of phosphoric acid to a concentration of 0.5%. […]

Sequence of human JAK2 Tyrosine Kinase, JAK2 (gene 3717) (O60674 whole entry, looked up): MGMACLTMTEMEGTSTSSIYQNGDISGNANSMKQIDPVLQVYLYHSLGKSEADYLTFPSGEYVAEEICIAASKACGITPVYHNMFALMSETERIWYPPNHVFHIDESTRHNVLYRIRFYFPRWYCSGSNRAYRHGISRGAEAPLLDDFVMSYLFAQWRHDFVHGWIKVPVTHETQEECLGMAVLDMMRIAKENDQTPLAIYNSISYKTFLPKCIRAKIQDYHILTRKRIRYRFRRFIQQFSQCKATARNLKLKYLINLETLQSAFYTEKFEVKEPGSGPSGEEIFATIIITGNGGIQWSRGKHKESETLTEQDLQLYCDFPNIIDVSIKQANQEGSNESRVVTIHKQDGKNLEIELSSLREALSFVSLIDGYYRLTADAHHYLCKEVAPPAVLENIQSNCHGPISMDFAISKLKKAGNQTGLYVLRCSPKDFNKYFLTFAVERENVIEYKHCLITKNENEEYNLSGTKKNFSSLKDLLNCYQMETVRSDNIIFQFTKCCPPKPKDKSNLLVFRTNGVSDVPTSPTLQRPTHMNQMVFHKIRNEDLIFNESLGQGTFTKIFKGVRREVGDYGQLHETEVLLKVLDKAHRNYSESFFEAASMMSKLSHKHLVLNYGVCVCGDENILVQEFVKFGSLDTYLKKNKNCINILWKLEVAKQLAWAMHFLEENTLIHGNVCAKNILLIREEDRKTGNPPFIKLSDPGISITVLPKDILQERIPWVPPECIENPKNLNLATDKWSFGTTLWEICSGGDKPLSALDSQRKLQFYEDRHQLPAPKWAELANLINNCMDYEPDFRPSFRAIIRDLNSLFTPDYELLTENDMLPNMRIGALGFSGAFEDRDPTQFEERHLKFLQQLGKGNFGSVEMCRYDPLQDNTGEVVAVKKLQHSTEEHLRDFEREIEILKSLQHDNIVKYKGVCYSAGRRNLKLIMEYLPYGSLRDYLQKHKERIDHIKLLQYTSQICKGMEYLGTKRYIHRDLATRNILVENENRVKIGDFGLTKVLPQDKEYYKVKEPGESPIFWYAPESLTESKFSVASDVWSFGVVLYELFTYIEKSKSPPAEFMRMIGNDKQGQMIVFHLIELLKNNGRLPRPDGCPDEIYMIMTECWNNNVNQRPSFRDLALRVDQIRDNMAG

SMILES | AC50
O=C(/C=C/c1ccc(O)cc1)CC(=O)/C=C/c1ccc(O)cc1 | 2.51 µM (active)
